From PubChem
aDG glyco up: increases alpha dystroglycan glycosylation | Pro5-aDG cells, alpha-DG glycosylation AlphaScreen (IIH6); 0% Pro5, 100% B10-LARGE cell signal | activation, % at 10 µM | hit rate 0.22% among 360,000 | AID 624168;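 active means activation of at least 8% versus controls, or a plate z-score of at least 8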;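 further: Pro5 are CHO cells carrying HIG-tagged alpha-DG that lacks glycosylation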
PfGluPho inh: PfG6PD (Plasmodium falciparum) enzyme inhibition; PfGluPho enzyme, NADPH resazurin-diaphorase fluorescence; inhibition, % at 20 µM; hit rate 0.78% among 350,000; AID 504690;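 active means inhibition reaching at least a set limit at 20 µM in the primary screen, cut at about 59% in these data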
FAS TE block: inhibitors of human fatty acid synthase thioesterase domain; recombinant FAS-TE, OMFH fluorogenic substrate, fluorescence endpoint; hit rate 0.67% among 360,000; inhibition, % at 15 µM; P49327;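 active means compounds whose normalised, plate-corrected inhibition of enzyme fluorescence in the single-dose primary screen is 50% or more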
H9c2 protect: myocardial damage modulation in H9c2 cells; H9c2 cardiomyocytes, H2O2 injury protection, ATPLite, 2 h; hit rate 0.63% among 360,000; protection from H2O2 cell death, % at 20 µM; AID 588492;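 active means compounds giving at least 50% protection of heart cells from peroxide-induced death in the single-dose screen, raw or plate-pattern-corrected value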
CRFR2-BP antag: antagonists of CRF-binding protein/CRF-R2 receptor complex | HEK293 CRF-R2/CRF-BP, CRF-induced calcium fluorescence | inhibition, % at 11.8 µM | hit rate 0.59% among 350,000 | AID 588475;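 active means inhibition of the ligand-induced calcium signal above about 50% at the single tested concentration, limit read from the data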
CRFBP-R2 agonist: CRF-BP/CRF-R2 complex agonism; HEK293 CRF-R2/CRF-BP, calcium dye fluorescence (FLIPR); percent of saturating CRF peptide response; activation, % at 13.2 µM; hit rate 0.46% among 350,000; AID 588473;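 active means activation of at least 50%, plus an integration ratio under a set limit after plate pattern correction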
FAS-TE conf: confirmation of human fatty acid synthase thioesterase inhibitors | shares compounds with FAS TE block | recombinant FAS-TE, OMFH fluorogenic substrate, fluorescence | inhibition, % at 15 µM | hit rate 45% among 2,300;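 active means compounds inhibiting the enzyme by at least 50% at 15 µM in any one of the replicates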
Large screens that a line does not name were inactive (follow-up assays come after a bar, where shown). Compounds with a hit are over-represented: about 3.2% of the library has one in this group of screens.

COc1ccc(C2Cc3ccccc3C(=O)O2)cc1 (stereo unspecified)	none
CC(C)NC(=O)c1sc(=S)n2c1[nH]c(=O)c1ccc(C(=O)NCCc3ccc(Cl)cc3)cc12	FAS TE block 64 | FAS-TE conf inactive
Cc1cc(/C=C(\C#N)C(=O)Nc2ccc(Cl)cc2)c(C)n1-c1ccc(N2CCOCC2)c([N+](=O)[O-])c1	FAS TE block 79 | FAS-TE conf inactive
COc1ccc(CCNC(=O)/C=C/c2ccco2)cc1OC	none
COc1ccc(/C=C/CN2CCCC(C(=O)c3ccc(OC)c(F)c3)C2)cc1 (stereo unspecified)	none
COc1ccc(NC(=O)/C(C#N)=C\c2cc(C)n(-c3ccc4c(c3)OCO4)c2C)cc1	FAS TE block 54 | FAS-TE conf inactive
Cc1cc(C)cc(OCC(=O)N/N=C/c2ccc([N+](=O)[O-])o2)c1	none
Cc1ccc(S(=O)(=O)N/N=C/c2ccc(C(=O)O)cc2)cc1	none
CCN(Cc1ccccc1)c1ccc(N=Nc2nn(C)c(C)c2[N+](=O)[O-])cc1	FAS TE block 52 | FAS-TE conf 36
COc1ccc(CC(=O)n2[nH]c(=O)c3ccccc3c2=O)cc1OC	none
Cn1nc(C(=O)N2CCN(C(c3ccccc3)c3ccccc3)CC2)c2ccccc2c1=O	none
Cc1ccc(/C=N/NC(=O)CSc2nc3ccccc3c(=O)n2-c2ccccc2C)s1	FAS TE block 51 | FAS-TE conf inactive
CN(C)c1ccc(P(=O)(Nc2ccc([N+](=O)[O-])cc2)N2CCOCC2)c(NC(=O)c2cccs2)c1 (stereo unspecified)	FAS TE block 53.9 | FAS-TE conf inactive
O=S(=O)(Nc1ccccn1)c1ccc(Cl)c2ccccc12	none
Cc1ccccc1CS(=O)(=O)c1ncc(Cl)c(C(=O)Nc2ccc(F)cc2)n1	FAS TE block 50 | FAS-TE conf inactive
Cc1cccc2cc(/C=N/Nc3ccc(C(=O)O)cc3)c(Cl)nc12	FAS TE block 53.9 | FAS-TE conf 49.7
COc1ccc(N(C)C(=O)c2cc3c(s2)-c2ccccc2S(=O)(=O)C3)cc1	none
FC(F)(F)c1cnc(-c2cnc3c(-c4ccc(Cl)cc4)cnn3c2)c(Cl)c1	none
O=C(NCCN1CCCC1=O)C1CCC(=O)N(CCc2cccc(F)c2)C1 (stereo unspecified)	none
C[C@@]12C(=O)N(Cc3ccc(-c4ccccc4)cc3)CC(=O)N1[C@H](/C=C/c1ccccc1)[C@@H]1C(=O)N(c3ccccc3)C(=O)[C@@H]12	FAS TE block 50 | FAS-TE conf inactive
Cc1ccc(-n2c(SCC(=O)c3c(N)n(C)c(=O)n(C)c3=O)nc3sc4c(c3c2=O)CCCC4)c(C)c1	FAS TE block 52 | FAS-TE conf inactive
Cn1cc([N+](=O)[O-])c(C(=O)Nc2ccc(C(=O)N3CCCCC3)cc2)n1	none
CCOC(=O)c1nc(NNC(=O)c2ccc([N+](=O)[O-])cc2)sc1C	FAS TE block 52.8 | FAS-TE conf inactive
O=C(CCN1C(=O)/C(=C/c2ccccc2Cl)SC1=S)Nc1cccnc1	FAS TE block 62.1 | FAS-TE conf inactive
O=C(Cn1cc([N+](=O)[O-])ccc1=O)N1CCc2ccccc2C1	FAS TE block 67 | FAS-TE conf 69
Cc1cc(NS(=O)(=O)c2ccccc2)c([N+](=O)[O-])cc1C	none
CCN(C[C@H]1N[C@@](Cc2ccccc2)(C(=O)OC)[C@H]2C(=O)N(Cc3ccccc3)C(=O)[C@@H]12)C(=O)Nc1ccc(C(F)(F)F)cc1	FAS TE block 62 | FAS-TE conf inactive
O=C(COC(=O)CN1C(=O)C2CCCCC2C1=O)Nc1cc(F)ccc1F (stereo unspecified)	none
O=C(CCN1C(=O)/C(=C/c2ccccc2Cl)SC1=S)Nc1ccccn1	FAS TE block 64.7 | FAS-TE conf 58.5
CCN(C(=O)COC(=O)/C(C#N)=C/c1ccc(OC)cc1)C1CCS(=O)(=O)C1 (stereo unspecified)	none
Cc1ccc(NC(=O)NNC(=O)C2CCN(Cc3ccc(F)cc3Cl)CC2)cc1	none
COc1ccc(N2C(=O)CSC23C(=O)N2CCCc4cccc3c42)cc1 (stereo unspecified)	none
FC(F)(F)c1ccc(-c2nnc(-c3ccccn3)c(-c3ccccn3)n2)nc1	none
O=[N+]([O-])c1ccc(N2CCN(S(=O)(=O)c3ccc(Cl)c(Cl)c3)CC2)cc1NCCN1CCOCC1	FAS TE block 71 | FAS-TE conf inactive
CSCCC(NC(=O)c1cccc(C)c1)C(=O)NCc1cccs1 (stereo unspecified)	none
COC(=O)c1cc(NC(=O)N2c3ccccc3Sc3ccccc32)cc(C(=O)OC)c1	FAS TE block 72 | FAS-TE conf inactive
COc1ccc(C(=O)NC(C)CCc2ccccc2)cc1[N+](=O)[O-] (stereo unspecified)	FAS TE block 51 | FAS-TE conf 52
C[C@]12c3[nH]c4ccccc4c3CCN1C(=O)C(CC(=O)NCC13CC4CC(CC(C4)C1)C3)C[C@@H]2C(=O)N1CCCCC1 (stereo partly specified)	none
CN(CC(=O)Nc1ccc(Cl)c(C(F)(F)F)c1)C(=O)C1CC(=O)N(c2ccc3c(c2)OCCO3)C1 (stereo unspecified)	FAS TE block 54.1 | FAS-TE conf 26.7
O=C(COc1ccc([N+](=O)[O-])cc1)Nc1ccc2c(c1)OCO2	FAS TE block 58.9 | FAS-TE conf inactive
O=[N+]([O-])c1ccccc1S(=O)(=O)Nc1cccc(-c2ccc(N3CCCC3)nn2)c1	none
COc1ccc(CN(C(=O)c2ccc3c(c2)OCCO3)C(C(=O)NC2CCCCC2)c2ccc3ncccc3c2)cc1 (stereo unspecified)	none
Cc1ccccc1-n1c(SCC(=O)N/N=C/c2c(C)nn(-c3ccccc3)c2C)nc2ccccc2c1=O	FAS TE block 59 | FAS-TE conf inactive
Cc1c(Cl)c([N+](=O)[O-])nn1CCCC(=O)N(Cc1ccccc1)Cc1ccccc1	FAS TE block 63 | FAS-TE conf 61
Cc1cc(C(=O)OCC(=O)Nc2cccc([N+](=O)[O-])c2)c(C)o1	FAS TE block 66 | FAS-TE conf 62
O=C1[C@H]2[C@@H](c3ccc(F)cc3)N3C(=O)N(c4cccc(Cl)c4)C(=O)[C@@]3(Cc3ccc(Cl)cc3)[C@H]2C(=O)N1C1CCCCC1	FAS TE block 86 | FAS-TE conf inactive
O=C(C[C@@H]1C/C=C\CCCC(=O)OC[C@@H](c2ccccc2)NC1=O)NCCO	none
NC(=O)c1ccc(-n2nnnc2SCC(=O)c2ccc(O)c(O)c2)cc1	none
CCc1ccc(N(CC(=O)NCc2ccco2)C(=O)CCC(=O)Nc2ccccn2)cc1	none
CCc1nc2c(OCc3ccc(C(F)(F)F)cc3)cccn2c1N(C=O)Cc1ccc(OC)cc1	FAS TE block 57 (no result: PfGluPho inh, CRFR2-BP antag, CRFBP-R2 agonist) | FAS-TE conf 52
